# HEK293 tox: cytotoxic compounds in HEK 293 cells; Potency, µM (highest dose often 115 µM), usual class: inhibitors; AID 1345083; HEK 293 viability, ATP luminescence (CellTiter-Glo), 48-72 h; 94,000 compounds, 6.6% hits; note: nearly all actives have a fitted effect of over 60% in size
#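 HEK 293 cells seeded at 250 cells/well were exposed to compound for 48 or 72 hr at 37 degree Celsius. Viability taken as ATP content by CellTiter-Glo luminescence.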
# NIH3T3 tox: cytotoxic compounds in NIH 3T3 cells | 94,000 compounds, 4.3% hits | NIH 3T3 viability, CellTiter-Glo ATP luminescence, 48-72 h | Potency, µM (titrated, usually from 96.7 µM), hits mostly inhibitors; note: nearly all actives have a fitted effect of over 55% in size
#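 Cytotoxicity is measured as loss of cellular ATP: NIH 3T3 cells (400/well) are exposed to compound for 48 or 72 hr at 37 °C, then CellTiter-Glo luminescence is imaged after 10 min at room temperature.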
# FLuc inh: Photinus pyralis luciferase inhibition. 76,000 compounds, 2.5% hits. purified P. pyralis luciferase, luminescence, biochemical. Potency, µM (top dose mostly 115 µM), actives largely listed as inhibitors. P08659; note: nearly all actives have a fitted effect of over 65% in size
#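 Cell-free enzyme assay, 10nM P. pyralis luciferase, luciferin and ATP each at 10uM. Inhibition profiled over a 6-point titration, read as luminescence.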
# hNpr1 antagonist: blocks ANP-stimulated signaling of human Npr1 receptor | P16066 | 76,000 compounds, 1.6% hits | Potency, µM (doses to about 46.3 µM), most hits filed as inhibitors | HEK293 hNpr1 GloSensor cGMP, ANP-stimulated luminescence; calls by dose curve; note: nearly all actives have a fitted effect of over 60% in size
#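 HEK293 cells stably expressing human Npr1 and cGMP GloSensor pGS-40F, loaded 2 h with 2% GloSensor reagent, given compound 30 min at room temperature. Luminescence read before and 20 min after 0.1 nM hNppA.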
# Hits are given with their value; n = inactive; u = inconclusive; x = no result shown. Rows were chosen to be rich in hits. Some 11% of all compounds tested hit in one or more screens of this group. Unless noted, calls come from the whole dose curve; as a rule, active = well fitted curve in the direction sought with a large enough effect; inconclusive = small, poorly fitted or top-dose-only effect, or another doubt; inactive = no such curve, though single readings can be large; an effect the other way counts as inactive or inconclusive.
SMILES,HEK293 tox,NIH3T3 tox,FLuc inh,hNpr1 antagonist
COc1ccc(CC(=O)N2CCN(c3nccc(Nc4ccccc4F)n3)CC2)cc1,45µM,u,x,x
Fc1ccccc1CN1CCOC[C@H]1c1ncc(-c2ccc(Cl)s2)[nH]1,u,89µM,n,u
COc1ccccc1-c1[nH]nc2ncc(C(=O)Nc3cc(C)nn3C)nc12,n,u,n,n
Cc1ccccc1-c1nccn2c(C3CN(C(=O)c4cc5ccccc5[nH]4)C3)ncc12,89µM,79µM,u,n
Cc1cc(C)cc(-c2ccc(CN3CCCC3C(=O)NCc3ccc(C(F)(F)F)cc3)cc2)c1 (centres undefined),40µM,35µM,x,x
COCC(=O)NC[C@H]1CCN(Cc2ccc(C#N)cc2)C[C@H]1N(C)C,n,n,n,n
COc1cccc(C(=O)N2CCC(N3C(=O)c4c(c(C)nn4-c4ccccc4)C3C(C)C)CC2)c1 (centres undefined),44.7µM,35.5µM,x,x
Cc1cccc(CC(=O)N2CCCCCC2c2nnc(-c3ccccc3)o2)c1 (centres undefined),79.4µM,u,n,n
O=C(NC1CCN(c2ccc3nnc(C4CC4)n3n2)C1)c1ccc(Cl)nc1 (centres undefined),n,n,x,x
O=C1CC2(CCN(Cc3ccccc3)CC2)Oc2ccccc21,u,u,u,n
O=C1CO[C@H]2CCN(Cc3ccc4c(c3)CCO4)CC[C@@H]2N1Cc1ccccc1,u,100µM,n,n
O=[S+]([O-])(Nc1ccccc1)c1ccc2c(c1)OCCN(Cc1ccncc1F)C2,u,u,n,u
O=C1CCN(S(=O)(=O)c2ccccc2)CCCC(C(=O)NCCc2c[nH]c3ccccc23)CCN1 (centres undefined),n,n,n,n
CCC(C)NC(=O)C1COC2(CCN(C(=O)c3cccc(Cl)c3)CC2)N1C(=O)c1ccccc1C (centres undefined),u,n,n,n
CCN(CC)C(=O)C[C@@H]1CCNC[C@@H]1Cc1cc(CC2CCCCC2)on1,70.8µM,25.1µM,n,n
CCn1nc(C)c(-c2cc(C(=O)N3CCC(CCOc4ccccc4)C3)no2)c1C (centres undefined),25µM,u,n,u
CCc1nc2c(c(-c3ccc(Cl)cc3)n1)CN([S+](C)(=O)[O-])CC2,n,45µM,n,n
O=[S+]([O-])(Nc1ccccc1)c1ccc2c(c1)OCCN(Cc1ccccn1)C2,71µM,u,n,n
Cc1ccc(OCC(=O)NCCC2CCN(C(=O)Nc3ccccc3F)CC2)cc1,n,n,n,n
O=C(Cc1ccc2c(c1)OCO2)NCc1cccnc1N1CCOCC1,n,n,28µM,n
FC(F)(F)c1ccc(CN2CC[C@H](c3nc4ccc(C(F)(F)F)cc4[nH]3)C2)cc1,35µM,32µM,u,u
CN1C(=O)C(c2ccccc2)CC12CCN(Cc1ccc(F)cc1F)CC2 (centres undefined),u,n,n,n
O=C(c1ccc2c(c1)OCO2)N1CCN(c2nnc3ccccn23)CC1,u,n,n,n
O=c1n(-c2ccncc2)nc2n1CCN(Cc1ccccc1)C2,79µM,u,u,n
Cc1nn2c(c1-c1ccccc1OCc1ccccc1)N(C(=O)CN1CCOCC1)CCC2,n,u,n,n
SMILES,HEK293 tox,NIH3T3 tox,FLuc inh,hNpr1 antagonist
COc1ccc(-c2cc3c(=O)n(CCNC(=O)Cc4ccc(C)cc4)ccn3n2)cc1,u,n,u,u
COc1ccc(-c2noc(-c3nc(C)no3)n2)cc1,n,n,n,n
COc1cccc([S+](=O)([O-])N2CCC(C(=O)N3CCC(N4CCOC4=O)CC3)CC2)c1,n,n,x,x
CC(C)N1CC[C@H](c2nc3ccc(C#N)cc3[nH]2)C1,n,n,39.8µM,n
COc1ccc(CN2CCNc3cnc(OCc4cccnc4)cc3C2)cc1,u,n,n,u
CC1=C[C@@H](CNCc2ccccc2)[C@H](C(C)C)C[C@H]1Cc1nc2c(C)cccc2[nH]1,25.1µM,28.2µM,n,u
CC(C)NC(=O)c1coc(COc2ccc3c(c2)C(c2cccc(F)c2)N(C(=O)C2CC2)CC3)n1 (centres undefined),u,22.4µM,n,n
